Bioassay records: PubChem, National Center for Advancing Translational Sciences (NCATS)
AmpC inh no detg: qHTS Inhibitors of AmpC Beta-Lactamase (assay without detergent); P00811; AmpC nitrocefin hydrolysis, absorbance 480 nm, 0.0001% Triton; Potency, µM (top dose mostly 57.1 µM), inactives show top-dose activity change, negative = inhibition, usual class: inhibitors; 0.52% of 330,000 active;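 also: plate controls were no compound for no effect and no enzyme for full effect; nearly all actives have a fitted effect of over 20% in size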
Target sequence (P00811 whole entry, looked up): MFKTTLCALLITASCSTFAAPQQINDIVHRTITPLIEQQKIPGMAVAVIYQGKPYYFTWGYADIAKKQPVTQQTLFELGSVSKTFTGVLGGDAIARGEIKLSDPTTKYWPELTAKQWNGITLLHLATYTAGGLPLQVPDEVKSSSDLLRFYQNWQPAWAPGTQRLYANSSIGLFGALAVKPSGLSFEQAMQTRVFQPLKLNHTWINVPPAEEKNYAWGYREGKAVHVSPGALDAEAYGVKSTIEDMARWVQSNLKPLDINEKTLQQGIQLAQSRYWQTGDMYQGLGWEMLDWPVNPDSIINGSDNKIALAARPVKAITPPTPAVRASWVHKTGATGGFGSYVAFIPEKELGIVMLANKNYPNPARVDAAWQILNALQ
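AmpC (5.3 nM in the dispensed reagent) in 20 mM phosphate pH 7.0 with 0.01% (detergent screen) or 0.0001% Triton X-100 was preincubated with compounds for 15 min at room temperature. Nitrocefin was then added from an 800 uM solution, and hydrolysis was followed at 480 nm.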
AmpC detergent: qHTS Inhibitors of AmpC Beta-Lactamase (assay with detergent); P00811; AmpC hydrolysis of nitrocefin, absorbance 480 nm, 0.01% Triton; Potency, µM (top dose mostly 114 µM), without a hit: top-dose activity change, negative = inhibition, usual class: inhibitors; 0.041% of 370,000 active; AID 485294, 2010;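 also: 0% = no-compound wells and -100% = no-enzyme wells; nearly all actives have a fitted effect of over 25% in size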
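AmpC (5.3 nM in the dispensed reagent) in 20 mM phosphate pH 7.0 with 0.01% (detergent screen) or 0.0001% Triton X-100 was preincubated with compounds for 15 min at room temperature. Nitrocefin was then added from an 800 uM solution, and hydrolysis was followed at 480 nm.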
Pf growth 48h: Primary qHTS for delayed death inhibitors of the malarial parasite plastid, 48 hour incubation | P. falciparum luciferase growth in erythrocytes, 48 h | Potency, µM (top dose mostly 28.7 µM), inactives show top-dose activity change, negative = inhibition, hits mostly inhibitors | 5.9% of 310,000 active | AID 504832, 2011
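Erythrocytes infected with P. falciparum carrying an integrated firefly luciferase reporter (2% hematocrit, 0.1% parasitemia final) were exposed to compounds in RPMI 1640 with 0.5% Albumax at 37 C, 5% CO2. Growth inhibition was scored as reduced luminescence.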
AMA1 RON2 block: qHTS for Inhibitors of AMA1-RON; Towards Development of Antimalarial Drug Lead: Primary Screen; Plasmodium falciparum AMA1 (3D7) - RON2 peptide interaction; AlphaScreen AMA1-biotinylated RON2 peptide binding; Potency, µM (series often up to 58.2 µM), for the others: at the top dose activity change, negative = inhibition, usual class: inhibitors; 0.2% of 360,000 active; AID 720542, 2013;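 also: 0% = vehicle wells and -100% = peptide control; nearly all actives have a fitted effect of over 45% in size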
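AMA1 (3D7) with his tag at 25 nM final met compounds first, then biotinylated RON2 peptide at 25 nM; detection used donor plus acceptor beads, 10 µg/mL apiece, read by AlphaScreen after 30 min at room temperature.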
Pf growth 96h: Primary qHTS for delayed death inhibitors of the malarial parasite plastid, 96 hour incubation | Potency, µM (titrated, usually from 28.7 µM), without a hit: at the highest dose activity change, negative = inhibition, usual class: inhibitors | AID 504834, 2011 | P. falciparum luciferase reporter growth, 96 h | 6.9% of 320,000 active
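Infected RBCs, 2% Hct / 0.05% parasitemia final; luciferase-reporter P. falciparum; cpd 96 h, 37 C, 5% CO2; luciferase detection reagent; luminescence.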
HCV inh: qHTS Assay for Inhibitors of Hepatitis C Virus (HCV). AID 651820, 2012. Huh7.5.1 HCVcc-Cre infection, luciferase reporter, 44 h. Potency, µM (top dose mostly 41.8 µM), for inactives: at the highest dose activity change, negative = inhibition, usual class: inhibitors. 3.4% of 340,000 active
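Cells seeded at 1,000/well and cultured 4 h, then compounds added followed by HCVcc-Cre virus (~0.5 moi). After 44 h further culture, luciferase substrate was added, plates held 15 min at room temperature, and luminescence read for 15 sec.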
Active calls of the source: *; u = inconclusive; x = no result shown; ! = a repeat was not active. Rows were chosen to be rich in hits. Some 11% of all compounds tested hit in one or more screens of this group. Calls follow the shape of the dose curve; as a rule, active = well fitted curve in the direction sought with a large enough effect; inconclusive = small, poorly fitted or top-dose-only effect, or another doubt; inactive = no such curve, though single readings can be large; an effect the other way counts as inactive or inconclusive. Unless noted, % is scaled to controls: 0 for no effect and ±100 for the full control effect; potency is read from the fitted curve at half-maximal effect.

SMILES	AmpC inh no detg	AmpC detergent	Pf growth 48h	AMA1 RON2 block	Pf growth 96h	HCV inh
O=C(c1ccco1)N1CCN(CC(=O)N2c3ccccc3CCc3ccccc32)CC1	61.1%	-4.2%	u	-13.0%	10.4µM*	7.0%
COc1ccc(OC)c(NC(=O)CSC2=Nc3ccccc3C3=NC(CC(=O)NCc4ccc5c(c4)OCO5)C(=O)N23)c1 (centres undefined)	x	-4.4%	x	x	x	x
Fc1cccc(F)c1-n1c(CN2CCCCC2)csc1=S	-47.1%	-14.0%	u	u	11.7µM*	u
Cc1ccc(NC(=O)C2CCN(S(=O)(=O)c3ccc4c(c3)NC(=O)CO4)CC2)cc1	-8.3%	-0.1%	u	4.8%	13.1µM*	u
CC1=C(C(=O)Nc2cc(C)cc(C)c2)C2(CCCCC2)OC1=O	x	-1.3%	x	x	x	x
O=C(c1cc(C2CC2)nn1-c1ccccc1)N1CCN(S(=O)(=O)c2ccccc2)CC1	-9.8%	u	14.7µM*	u	u	u
Cc1cc(C(=O)COC(=O)c2ccccc2O)c(C)n1CC1CCCO1 (centres undefined)	-0.8%	-10.4%	-4.1%	-21.5%	0.0%	11.2µM*
CCn1c(SCc2ccccc2)nnc1C1CCN(S(=O)(=O)c2ccc(OC)cc2)CC1	57.0%	-9.6%	u	-28.4%	u	-29.4%
O=C(N/N=C/c1[nH]c2ccccc2c1Cl)c1cccc(Br)c1	-42.5%	-0.1%	u	12.5%	11.7µM*	7.08µM*
Cn1c2ccccc2c2cc([N+](=O)[O-])ccc21	-21.3%	1.0%	19.8%	-15.4%	12.4%	u
COCCCNC(=O)NC(CCC(C)C)c1c(-n2cccc2)sc2c1CCN(C)C2 (centres undefined)	x	13.4%	x	x	x	x
CNC(=S)N1C2CCCC1CC(NC(=O)c1ccc(C)cc1)C2 (centres undefined)	x	x	x	7.5%	x	16.7%
CCOC(=O)Nc1ccc2c(c1)N(C(=O)CN1CCN(C)CC1)c1ccccc1S2	51.0%	-4.8%	9.28µM*	-15.9%	124.1%	u
COc1ccc(CCC(=O)NC2CC(=O)N(c3ccc(OC)cc3)C2)cc1 (centres undefined)	x	-4.1%	x	x	x	x
CCc1ccc(C(=O)c2cn(CC(=O)NC3CCCCC3)c3nc(C)ccc3c2=O)cc1	x	0.3%	x	x	x	x
COc1ccc(CNC(=O)C2CCN(C(=O)N3CCOc4ccc(Cl)cc43)CC2)cc1	x	1.0%	x	x	x	x
CN(CC1CCCO1)S(=O)(=O)c1ccc(C(=O)Nc2nc(-c3ccccn3)cs2)cc1 (centres undefined)	21.3%	-9.0%	11.7µM*	-36.7%	3.29µM*	4.47µM*
CCOC(=O)c1c(C)nc(C(Cl)(Cl)Cl)nc1N	-18.9%	3.4%	13.1µM*	6.5%	140.3%	-5.1%
COc1ccc(OCc2ccc(-c3nc(C#N)c(NCc4ccc(F)cc4)o3)o2)cc1	x	24.1%	x	x	x	x
O=C(c1coc2ccc(O)cc12)C1CC1	-15.8%	-12.0%	40.4%	-0.9%	8.28µM*	-6.6%
COc1ccc(CNC(=O)c2cc3ccccc3o2)cc1OC	12.5%	-15.1%	-8.4%	11.0%	13.1µM*	u
Cc1cc(C)cc(Oc2c(C(F)(F)F)oc3c(CN4CCCC(C)C4)c(O)ccc3c2=O)c1 (centres undefined)	x	29.3%	x	x	x	x
N#C/C(=C\c1cccnc1)c1ccc([N+](=O)[O-])cc1	-18.8%	u	1.5%	-0.8%	2.62µM*	-18.6%
O=C(NCC(c1cccnc1)N1CCN(c2ccccc2F)CC1)C(=O)Nc1ccc(F)cc1F (centres undefined)	x	7.7%	x	x	x	x
COc1cc(OC)cc(C(=O)N=c2sc3ccccc3n2C)c1	-2.5%	-3.6%	350.7%	4.3%	142.7%	-21.8%
SMILES	AmpC inh no detg	AmpC detergent	Pf growth 48h	AMA1 RON2 block	Pf growth 96h	HCV inh
COc1ccccc1N1CC(O)=C(c2nc3ccccc3c(=O)[nH]2)C1=N	-27.1%	u	9.28µM*	21.6%	6.4%	u
CC(=O)Nc1ccc(C2=NN(c3ccccc3)C(c3ccccc3)C2)cc1 (centres undefined)	55.3%	3.0%	9.28µM*	24.2%	11.7µM*	-23.0%
O=C(Nc1ccccc1)N1C2CCC1CC(O)(c1cccnc1)C2 (centres undefined)	-26.3%	0.5%	u	12.7%	30.5%	27.5%
COc1ccc2c(c1)CCc1sc(NC(=O)c3ccc(C)cc3)nc1-2	-55.5%	-3.5%	u	2.5%	6.57µM*	-14.4%
Cn1c(=O)c2c(SCC(=O)NCc3ccco3)nc(-c3ccccc3Cl)nc2n(C)c1=O	-43.1%	2.0%	u	-7.5%	u	u
COc1cccc(C(=O)Nc2ccc(NC(=O)C3CCCCC3C(=O)O)cc2)c1 (centres undefined)	-38.5%	-4.3%	-4.0%	-2.4%	-20.4%	15.9%
COc1ccc(S(=O)(=O)n2nc(C)c(S(=O)(=O)N3CCCCCC3)c2C)cc1C	x	-0.3%	x	x	x	x
CCN(CCCNC(=O)c1cc2c(=O)[nH]c3ccc(C)cc3c2s1)Cc1ccccc1	x	7.1%	x	x	x	x
COc1ccccc1C(=O)NC1(C(F)(F)F)C(=O)Nc2c1c(=O)[nH]c(=O)n2-c1ccc(F)cc1 (centres undefined)	x	-14.8%	x	x	x	x
CCOC(=O)c1c(C)n(-c2ccccc2)c2ccc(OC(=O)c3ccccc3NC(=O)C(C)(C)C)cc12	x	6.6%	x	x	x	x
Cc1cc(C)n2cc(CSc3nnnn3-c3ccccc3)nc2n1	12.7%	7.5%	-21.6%	22.9%	8.28µM*	13.2%
CN(Cc1ccccc1)c1nc2c(c(=O)n(C)c(=O)n2C)n1CCSc1ncccn1	-5.2%	u	10.4µM*	-0.9%	u	-16.9%
CCOc1ccccc1C(=O)NC1CCN(CC(=O)Nc2cc(OC)ccc2OC)CC1	39.8%	u	u	7.1%	0.0%	11.2µM*
COc1ccc(-c2csc(Nc3ncccc3C)n2)cc1OC	108.1%	u	26.1%	-17.4%	u	2.24µM*
COc1cc(NC(=O)CC2C(=O)N(c3cccc(C)c3)C(=O)N2Cc2cccs2)cc(OC)c1 (centres undefined)	x	0.7%	x	x	x	x
O=C(O)c1ccc(N(Cc2ccccc2)S(=O)(=O)c2ccccc2)cc1	-9.4%	7.6%	-3.7%	-6.6%	9.28µM*!	0.5%
Cc1sc(NC(=O)C2c3ccccc3Oc3ccccc32)c(C(=O)OC(C)C)c1C	x	21.3%	x	x	x	x
